Results as given in PubChem BioAssay AID485297 (National Center for Advancing Translational Sciences (NCATS), 2010).
Screen size: about 320,000 compounds; about 9,100 (2.8%) were called active. Where a call stands in place of a potency, no number is given. Inconclusive results (about 3%) are left out. Calls follow the shape of the dose curve; as a rule, active = well fitted activation curve with a large enough effect; inconclusive = small, poorly fitted or top-dose-only effect; inactive = no such curve, though single readings can be large or run the other way. For the sample, actives were picked, then their nearest neighbours and some compounds at random.
Potency is read from the fitted curve at half-maximal effect.

Assay: qHTS Assay for Rab9 Promoter Activators; also: nearly all actives have a fitted effect of over 60% in size
Conditions: Huh7 Rab9 promoter-luciferase reporter, luminescence, 24 h; series mostly up to 9.22 µM
Description: NIH Chemical Genomics Center [NCGC] NIH Molecular Libraries Probe Production centers Network [MLPCN] MLPCN Grant: MH089537-01 Assay Submitter (PI): Yiannis A. Ioannou NCGC Assay Overview: Niemann Pick Type C (NPC) is a rare neurodegenerative lipidosis that is characterized by lipid storage in the endosomal/lysosomal system. Treatment modalities for this devastating disease are currently non-existent due to the severe obstacles associated with accessing the central nervous system with proteins or genes (Ioannou, 2000). We have developed a new paradigm, termed "Orphan Receptor Bypass Therapy" (ORByT), to address these disorders. This paradigm posits the existence of endogenous "suppressor" proteins whose expression can dramatically improve LSD pathogenesis. The goal is the identification/discovery of small chemical compounds that can modulate the expression of these proteins and provide a new treatment modality for these devastating disorders. One such protein whose overexpression reverses aspects of the NPC phenotype is Rab9. We have developed and optimized a cell based luciferase reporter assay in 1536 well format for the identification of up-regulators of the Rab9 promoter.
The Rab9 promoter is cloned in front of the luciferase reporter gene, therefore […] promoter activation results in luciferase expression. Frozen stock of the Rab9 promoter transfected Huh7 cells were obtained from the laboratory of Dr. Yiannis Ioannou (The Mount Sinai School of Medicine, New York, NY). Cells were propagated and maintained at NCGC in medium containing RPMI-1640 supplemented with 10% FBS, 2mM L-glutamine, and 50ug/ml penicillin/streptomycin. Cells were harvested in and plated for assays in OP-MEM I reduced-serum medium supplemented with 10% FBS. The Amplite luciferase reporter gene assay kit was purchased from ABD Bioquest and prepared/stored according to manufacturers recommendations. qHTS Assay Setup: 1.Dispensed 5ul of Huh7 cells stably expressing Rab9-luciferase at a density of 1500 cells per well 1536-well plates. 2.Incubate cells at 37C, 5% CO2, and 95% humidity for 2 hours. 3.Transferred 23nl per well of compound in DMSO solution. 4.Incubated at 37C, 5% CO2, and 95% humidity for 24 hours. 5.Dispensed 3ul per well of Amplite reagent(ABD Bioquest) per well. 6.Incubate at ambient for 10 minutes. 7.Read using the luminescence protocol on the ViewLux plate reader (Perkin Elmer).
For CN(C)C(=O)Oc1ccc2c(c1)O/C(=C\c1ccccc1)C2=O, the Potency was 1.41 µM (active). For CC(C)(C)c1ccc(OC(=O)N2CCCCC2)cc1, the Potency was 3.16 µM (active). For CN1CCN(C(=O)COc2ccc(C(C)(C)C)cc2Br)CC1, the Potency was “inactive”. For CC(=O)c1c(O)c(C)c(O)c(Cc2c(O)c3c(c(C(=O)/C=C/c4ccccc4)c2O)OC(C)(C)C=C3)c1O, the Potency was “inactive”. With CN(C)C(=O)Oc1ccc(OCc2cccc[n+]2C)cc1 the Potency was “inactive”. For CNCC[C@H](Oc1ccc(C(F)(F)F)cc1)c1ccccc1, the Potency was “inactive”. With CCOC(=O)c1c(-c2ccccc2)oc2ccc(OC(=O)N(C)C)cc12 the Potency was “inactive”. In the case of c1ccc2c(c1)[I+]c1ccccc1-2, the Potency is reported as “inactive”. For O=C(Nc1cccc(OC(=O)N2CCCCC2)c1)N1CCOCC1, the Potency was “inactive”. With C[C@@H]1C[C@@H]2O[C@H]2/C=C\C=C\C(=O)Cc2c(Cl)c(O)cc(O)c2C(=O)O1 the Potency was “inactive”.
